# Tests used:
# Experiment in all cases: DAPPL (digital affinity profiling via proximity ligation, sequencing); 10 mM Tris-HCl pH 7.5, 50 mM NaCl, 1 mM DTT, 4% glycerol, room temperature, 30 min; GST-TFs on glutathione beads, 16-mer random dsDNA library, 0.1% formaldehyde crosslink after washing; high values mean tight binding
# Conditions in all cases: protein: recombinant; tags: N-terminal GST; dsDNA, one strand shown
# [1] = target: T1, FLI1 (Homo sapiens, UniProt Q01543 1-452)
# T1 sequence: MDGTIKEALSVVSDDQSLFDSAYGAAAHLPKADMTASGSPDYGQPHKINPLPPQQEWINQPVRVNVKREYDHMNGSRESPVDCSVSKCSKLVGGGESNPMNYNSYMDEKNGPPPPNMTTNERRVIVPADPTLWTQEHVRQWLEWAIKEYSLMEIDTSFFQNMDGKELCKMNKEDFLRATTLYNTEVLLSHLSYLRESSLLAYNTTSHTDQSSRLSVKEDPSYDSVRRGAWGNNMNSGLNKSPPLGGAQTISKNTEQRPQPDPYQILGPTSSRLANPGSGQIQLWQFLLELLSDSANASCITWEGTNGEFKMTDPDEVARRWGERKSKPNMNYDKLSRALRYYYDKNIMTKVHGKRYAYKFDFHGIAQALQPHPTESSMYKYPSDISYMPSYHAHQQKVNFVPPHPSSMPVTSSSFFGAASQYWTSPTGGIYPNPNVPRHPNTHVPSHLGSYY
# In short: (§1)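 After expression in yeast as GST fusions, human transcription factors were bound to glutathione beads, DNA-barcoded and mixed with a tag-only sample. The pools were incubated with 200 nmole of a 16-mer random double-stranded DNA library in Tris/NaCl/DTT/glycerol buffer (30 min, room temperature), washed and crosslinked with 0.1% formaldehyde. Proximity ligation with BsaI/T4 ligase ran for 1 h at 37 °C, before PCR amplification and sequencing on an Illumina NextSeq500. Binding signal is a hexamer's read frequency for a factor divided by its frequency for the tag-only sample.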
# [2] = target: T2, ELK1 (Homo sapiens, UniProt P19419 1-428)
# T2 sequence: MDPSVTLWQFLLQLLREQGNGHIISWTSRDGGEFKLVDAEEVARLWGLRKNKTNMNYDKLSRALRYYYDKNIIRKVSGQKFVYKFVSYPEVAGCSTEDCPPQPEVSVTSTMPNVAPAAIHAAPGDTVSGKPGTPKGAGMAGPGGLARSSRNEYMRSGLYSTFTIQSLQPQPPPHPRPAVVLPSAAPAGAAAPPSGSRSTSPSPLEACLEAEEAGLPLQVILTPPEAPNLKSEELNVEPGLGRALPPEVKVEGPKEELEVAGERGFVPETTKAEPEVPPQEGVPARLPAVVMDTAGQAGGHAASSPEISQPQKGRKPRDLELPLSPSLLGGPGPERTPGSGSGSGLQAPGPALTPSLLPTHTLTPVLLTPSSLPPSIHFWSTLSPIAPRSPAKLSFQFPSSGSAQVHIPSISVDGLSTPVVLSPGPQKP
# In short: as §1
# [3] = target: T3, GABPA (Homo sapiens, UniProt Q06546 1-454)
# T3 sequence: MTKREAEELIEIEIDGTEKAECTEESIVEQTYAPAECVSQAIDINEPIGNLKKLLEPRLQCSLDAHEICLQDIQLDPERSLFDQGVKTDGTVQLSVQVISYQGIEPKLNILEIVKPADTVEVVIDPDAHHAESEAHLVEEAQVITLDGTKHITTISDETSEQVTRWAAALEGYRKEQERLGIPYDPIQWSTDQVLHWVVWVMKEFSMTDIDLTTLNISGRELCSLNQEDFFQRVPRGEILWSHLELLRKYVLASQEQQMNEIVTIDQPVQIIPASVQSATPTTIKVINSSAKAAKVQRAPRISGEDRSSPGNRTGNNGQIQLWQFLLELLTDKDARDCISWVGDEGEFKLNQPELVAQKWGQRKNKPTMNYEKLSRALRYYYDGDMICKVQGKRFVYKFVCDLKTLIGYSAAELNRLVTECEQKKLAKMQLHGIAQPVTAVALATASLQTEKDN
# In short: as §1
# [4] = target: T4, ERG (Homo sapiens, UniProt P11308 1-479)
# T4 sequence: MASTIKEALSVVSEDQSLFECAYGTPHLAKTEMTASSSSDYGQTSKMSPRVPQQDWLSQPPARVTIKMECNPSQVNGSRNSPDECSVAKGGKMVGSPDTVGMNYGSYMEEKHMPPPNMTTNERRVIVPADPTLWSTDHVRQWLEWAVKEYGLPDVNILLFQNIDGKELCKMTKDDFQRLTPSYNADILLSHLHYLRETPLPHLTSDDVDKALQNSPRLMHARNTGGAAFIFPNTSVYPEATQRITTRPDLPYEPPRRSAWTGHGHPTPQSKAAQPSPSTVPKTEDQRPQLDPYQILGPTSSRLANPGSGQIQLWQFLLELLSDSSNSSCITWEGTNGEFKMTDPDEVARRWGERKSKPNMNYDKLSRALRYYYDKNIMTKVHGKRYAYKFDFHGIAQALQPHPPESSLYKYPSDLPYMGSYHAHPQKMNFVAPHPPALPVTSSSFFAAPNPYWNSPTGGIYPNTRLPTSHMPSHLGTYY
# In short: as §1
# [5] = target: ELF1 (Homo sapiens, UniProt P32519 1-619)
# ELF1, sequence (P32519 whole entry): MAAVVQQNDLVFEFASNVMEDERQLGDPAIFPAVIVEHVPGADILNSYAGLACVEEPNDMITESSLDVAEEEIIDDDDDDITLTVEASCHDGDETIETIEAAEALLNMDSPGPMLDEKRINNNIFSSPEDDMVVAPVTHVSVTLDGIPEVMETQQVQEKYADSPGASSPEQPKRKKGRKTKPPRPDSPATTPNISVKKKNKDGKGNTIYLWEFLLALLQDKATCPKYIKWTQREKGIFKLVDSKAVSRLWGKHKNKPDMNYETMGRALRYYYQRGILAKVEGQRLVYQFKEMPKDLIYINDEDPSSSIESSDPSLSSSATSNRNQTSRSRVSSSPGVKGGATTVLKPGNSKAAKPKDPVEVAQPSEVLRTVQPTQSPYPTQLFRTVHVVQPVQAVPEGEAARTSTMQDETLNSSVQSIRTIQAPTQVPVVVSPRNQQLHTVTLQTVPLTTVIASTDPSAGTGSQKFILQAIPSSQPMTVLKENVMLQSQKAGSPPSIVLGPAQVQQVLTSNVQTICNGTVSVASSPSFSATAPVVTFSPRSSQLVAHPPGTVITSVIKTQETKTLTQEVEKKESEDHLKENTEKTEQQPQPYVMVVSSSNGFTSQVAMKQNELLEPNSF
# In short: as §1
# [6] = target: T5, EHF (Homo sapiens, UniProt Q9NZC4 1-300)
# T5 sequence: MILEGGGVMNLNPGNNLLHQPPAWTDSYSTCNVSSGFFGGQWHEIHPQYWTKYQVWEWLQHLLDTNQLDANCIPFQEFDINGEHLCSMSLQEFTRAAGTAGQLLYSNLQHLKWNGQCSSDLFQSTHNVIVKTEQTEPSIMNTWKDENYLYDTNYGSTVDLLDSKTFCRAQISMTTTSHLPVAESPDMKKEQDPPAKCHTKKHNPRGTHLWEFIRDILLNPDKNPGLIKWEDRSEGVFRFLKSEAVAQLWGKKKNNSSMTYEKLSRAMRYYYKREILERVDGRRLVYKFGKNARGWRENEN
# In short: as §1
# [7] = target: SPI1 (Homo sapiens, UniProt P17947 1-270)
# In short: as §1
# [8] = target: SPIB (Homo sapiens, UniProt Q01892 1-262)
# SPIB, sequence (Q01892 whole entry): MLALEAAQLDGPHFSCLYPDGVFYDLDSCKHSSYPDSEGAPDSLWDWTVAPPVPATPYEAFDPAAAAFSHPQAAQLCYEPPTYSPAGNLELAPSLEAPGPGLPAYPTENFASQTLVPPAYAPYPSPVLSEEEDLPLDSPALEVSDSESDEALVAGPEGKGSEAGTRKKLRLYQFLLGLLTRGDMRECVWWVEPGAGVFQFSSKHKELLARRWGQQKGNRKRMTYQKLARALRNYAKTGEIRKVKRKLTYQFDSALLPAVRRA
# In short: as §1
# [9] = target: T6, ELK3 (Homo sapiens, UniProt P41970 1-407)
# T6 sequence: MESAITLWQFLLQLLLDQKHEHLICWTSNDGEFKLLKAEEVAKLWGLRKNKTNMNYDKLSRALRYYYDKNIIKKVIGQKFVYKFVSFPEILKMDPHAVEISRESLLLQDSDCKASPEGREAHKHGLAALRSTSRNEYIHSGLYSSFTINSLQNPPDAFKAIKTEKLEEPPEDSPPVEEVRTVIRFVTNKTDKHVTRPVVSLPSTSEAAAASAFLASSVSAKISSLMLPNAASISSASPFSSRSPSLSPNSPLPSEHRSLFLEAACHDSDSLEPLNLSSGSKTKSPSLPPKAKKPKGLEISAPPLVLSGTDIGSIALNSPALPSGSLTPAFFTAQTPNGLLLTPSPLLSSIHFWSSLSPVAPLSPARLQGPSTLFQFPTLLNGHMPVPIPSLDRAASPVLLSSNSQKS
# In short: as §1
Sequence,binding signal [1],binding signal [2],binding signal [3],binding signal [4],binding signal [5],binding signal [6],binding signal [7],binding signal [8],binding signal [9]
TTGCCT,"1.16 fold enrichment (6-mer frequency, TF over GST control)","1.18 fold enrichment (6-mer frequency, TF over GST control)","1.15 fold enrichment (6-mer frequency, TF over GST control)","1.17 fold enrichment (6-mer frequency, TF over GST control)","1.21 fold enrichment (6-mer frequency, TF over GST control)","1.13 fold enrichment (6-mer frequency, TF over GST control)","1.15 fold enrichment (6-mer frequency, TF over GST control)","1.25 fold enrichment (6-mer frequency, TF over GST control)","1.3 fold enrichment (6-mer frequency, TF over GST control)"
GAACTC,"1.28 fold enrichment (6-mer frequency, TF over GST control)","1.22 fold enrichment (6-mer frequency, TF over GST control)","1.31 fold enrichment (6-mer frequency, TF over GST control)","1.26 fold enrichment (6-mer frequency, TF over GST control)","1.29 fold enrichment (6-mer frequency, TF over GST control)","1.28 fold enrichment (6-mer frequency, TF over GST control)","1.39 fold enrichment (6-mer frequency, TF over GST control)","1.28 fold enrichment (6-mer frequency, TF over GST control)","1.33 fold enrichment (6-mer frequency, TF over GST control)"
TCTTGA,"1.33 fold enrichment (6-mer frequency, TF over GST control)","1.31 fold enrichment (6-mer frequency, TF over GST control)","1.33 fold enrichment (6-mer frequency, TF over GST control)","1.24 fold enrichment (6-mer frequency, TF over GST control)","1.3 fold enrichment (6-mer frequency, TF over GST control)","1.35 fold enrichment (6-mer frequency, TF over GST control)","1.25 fold enrichment (6-mer frequency, TF over GST control)","1.27 fold enrichment (6-mer frequency, TF over GST control)","1.29 fold enrichment (6-mer frequency, TF over GST control)"
GTTTCC,"2.66 fold enrichment (6-mer frequency, TF over GST control)","2.9 fold enrichment (6-mer frequency, TF over GST control)","2.56 fold enrichment (6-mer frequency, TF over GST control)","3.43 fold enrichment (6-mer frequency, TF over GST control)","2.58 fold enrichment (6-mer frequency, TF over GST control)","2.77 fold enrichment (6-mer frequency, TF over GST control)","2.67 fold enrichment (6-mer frequency, TF over GST control)","2.84 fold enrichment (6-mer frequency, TF over GST control)","2.9 fold enrichment (6-mer frequency, TF over GST control)"
TTCAAT,"1.33 fold enrichment (6-mer frequency, TF over GST control)","1.42 fold enrichment (6-mer frequency, TF over GST control)","1.42 fold enrichment (6-mer frequency, TF over GST control)","1.41 fold enrichment (6-mer frequency, TF over GST control)","1.37 fold enrichment (6-mer frequency, TF over GST control)","1.34 fold enrichment (6-mer frequency, TF over GST control)","1.38 fold enrichment (6-mer frequency, TF over GST control)","1.36 fold enrichment (6-mer frequency, TF over GST control)","1.26 fold enrichment (6-mer frequency, TF over GST control)"
ATGGTT,"1.41 fold enrichment (6-mer frequency, TF over GST control)","1.28 fold enrichment (6-mer frequency, TF over GST control)","1.28 fold enrichment (6-mer frequency, TF over GST control)","1.35 fold enrichment (6-mer frequency, TF over GST control)","1.39 fold enrichment (6-mer frequency, TF over GST control)","1.28 fold enrichment (6-mer frequency, TF over GST control)","1.3 fold enrichment (6-mer frequency, TF over GST control)","1.3 fold enrichment (6-mer frequency, TF over GST control)","1.39 fold enrichment (6-mer frequency, TF over GST control)"
TTGCAT,"1.5 fold enrichment (6-mer frequency, TF over GST control)","1.43 fold enrichment (6-mer frequency, TF over GST control)","1.52 fold enrichment (6-mer frequency, TF over GST control)","1.37 fold enrichment (6-mer frequency, TF over GST control)","1.39 fold enrichment (6-mer frequency, TF over GST control)","1.4 fold enrichment (6-mer frequency, TF over GST control)","1.44 fold enrichment (6-mer frequency, TF over GST control)","1.38 fold enrichment (6-mer frequency, TF over GST control)","1.42 fold enrichment (6-mer frequency, TF over GST control)"
CTCTGA,"1.18 fold enrichment (6-mer frequency, TF over GST control)","1.32 fold enrichment (6-mer frequency, TF over GST control)","1.22 fold enrichment (6-mer frequency, TF over GST control)","1.21 fold enrichment (6-mer frequency, TF over GST control)","1.25 fold enrichment (6-mer frequency, TF over GST control)","1.3 fold enrichment (6-mer frequency, TF over GST control)","1.17 fold enrichment (6-mer frequency, TF over GST control)","1.31 fold enrichment (6-mer frequency, TF over GST control)","1.12 fold enrichment (6-mer frequency, TF over GST control)"

# From article PMC7862700, “An all-to-all approach to the identification of sequence-specific readers for epigenetic DNA modifications on cytosine”
